IL1B secr inh: qHTS for Inhibitors of Inflammasome Signaling: IL-1-beta AlphaLISA Primary Screen; actives 4.7% (n = 360,000); THP-1 LPS/ATP IL-1B secretion, AlphaLISA, 16 h; hits give low values; activity change, % at 57.5 µM; in the data active = activity change below about -50%; inconclusive = mostly about -30% to -49%
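THP-1 cells pretreated 1 hr with compounds (up to 57.5 uM final), then stimulated with LPS (250 ng/mL final) plus ATP (1.25 mM final); secreted IL-1B measured by AlphaLISA after 16 hr, decreased signal indicating inhibition.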
HT1080 IDH1KD tx: qHTS for induction of synthetic lethality in tumor cells producing 2HG: qHTS for the HT-1080-IDH1KD cell line; actives 2% (n = 360,000); HT-1080 IDH1 knockdown viability, ATP luminescence, 48 h; Potency, µM (top dose mostly 46.1 µM), for inactives: top-dose activity, negative = toxicity, most hits filed as cytotoxic;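 also: potency is read from the fitted curve at half-maximal effect; 0% = DMSO wells and -100% = cell-free medium wells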
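Viability of IDH1-knockdown HT-1080 fibrosarcoma cells was assessed by CellTiter-Glo after 48 h at 37 °C with titrated compound; concentration-effect curves were classified by fit quality and response size.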
DT40 TDP1 CPT: qHTS for Inhibitors of human tyrosyl-DNA phosphodiesterase 1 (TDP1): qHTS in cells in presence of CPT; chicken DT40 Tdp1-/-;hTDP1 cells + 20 nM CPT, ATP luminescence, 48 h; Potency, µM (titrated, usually from 46.2 µM), for inactives: top-dose activity change, negative = growth inhibition, actives largely listed as inhibitors; actives 12% (n = 420,000); AID 686979, 2013; also: potency is read from the fitted curve at half-maximal effect; nearly all actives have a fitted effect of over 55% in size
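Chicken DT40 Tdp1-/- cells stably complemented with human TDP1 were seeded at 400 cells/well in medium containing 20 nM camptothecin, exposed to pin-transferred compounds, and grown at 37 °C for at least 48 hr. Viability was read as ATP luminescence.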
HT1080NT lethal: qHTS for induction of synthetic lethality in tumor cells producing 2HG: qHTS for the HT-1080-NT fibrosarcoma cell line; AID 686970, 2013; actives 1.6% (n = 360,000); HT-1080-NT fibrosarcoma viability, CellTiter-Glo ATP luminescence, 48 h; Potency, µM (series often up to 46.1 µM), without a hit: top-dose activity, negative = less viability, actives largely listed as cytotoxic;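 also: NT is the 2HG producing partner of a matched IDH1 knockdown line; potency is read from the fitted curve at half-maximal effect; 0% = DMSO-treated cells and -100% = media-only wells without cells; nearly all actives have a fitted effect of over 55% in size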
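HT-1080-NT fibrosarcoma cells (2HG-overproducing), 750 cells/well in RPMI with 5% FBS, dosed after 2 h and incubated 48 h at 37C. CellTiter-Glo luminescence normalized to DMSO and no-cell wells; concentration-response curves fitted and classed.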
TDP1 cell noCPT: qHTS for Inhibitors of human tyrosyl-DNA phosphodiesterase 1 (TDP1): qHTS in cells in absence of CPT; Potency, µM (top dose mostly 46.2 µM), inactives show at the top dose activity change, negative = growth inhibition, usual class: inhibitors; AID 686978, 2013; actives 15% (n = 420,000); DT40 Tdp1-/- hTDP1 cells, no CPT, ATP luminescence, 48 h; also: potency is read from the fitted curve at half-maximal effect; nearly all actives have a fitted effect of over 55% in size
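Camptothecin absent (DMSO only). Human TDP1-complemented DT40 knockout cells, 400 cells/well, 37 °C for minimum 48 hr; ATP measured via CellTiter-Glo, 30 min dark incubation, luminescence.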
* = called active by the depositor; ? = inconclusive; / = not tested or not shown; [ ] = dose if it differs, or a comment. Most compounds without a hit are left out; they make up all but 19% or so of the library. Unless noted, calls follow the shape of the dose curve; as a rule, active = well fitted curve in the direction sought with a large enough effect; inconclusive = small, poorly fitted or top-dose-only effect, or another doubt; inactive = no such curve, though single readings can be large; an effect the other way counts as inactive or inconclusive. Unless noted, % is scaled to controls: 0 for no effect and ±100 for the full control effect.

SMILES	IL1B secr inh	HT1080 IDH1KD tx	DT40 TDP1 CPT	HT1080NT lethal	TDP1 cell noCPT
C[N+]1(C)CCc2cc3c(cc2[C@@H]1[C@@H]1C(=O)Oc2c1ccc1c2OCO1)OCO3	/	/	2%	/	-13%
COc1ccccc1C(=O)NCCC(=O)Nc1ccc(S(=O)(=O)N2C(C)CCCC2C)cc1 (centres undefined)	4	-22%	?	-17%	?
CC(C)N1CSC(=S)N(Cc2ccccc2)C1	-99*	0%	4.1µM*	1%	4.1µM*
Cc1oc(-c2cccc(Cl)c2)nc1CN1CCCC(C(=O)NC(C)c2ccc3c(c2)OCCO3)C1 (centres undefined)	?	16µM*	21µM*	?	12µM*
O=C(C[C@H]1C[C@H](C(=O)N2CCCCC2)[C@@]2(CCc3ccccc3)c3[nH]c4cc(-c5ccco5)ccc4c3CCN2C1=O)NCCC1=CCCCC1	-13	-3%	?	0%	18µM*
O=C(c1ccc(Cn2c(=S)[nH]c3cc4c(cc3c2=O)OCO4)cc1)N1CCN(c2ccccc2)CC1	-3	0%	?	2%	23µM*
Cc1[nH]c2ccccc2c1C(=O)CN1CCC2(CC1)OCCO2	-3	0%	-12%	4%	-26%
Cc1cccc(N=C2C(=O)Nc3c(Cl)cccc32)c1	19	-1%	?	-20%	29µM*
C/C(CC(C)(C)C1CCCCC1)=N\NC(N)=S	-102*	?	4.1µM*	5µM*	3.3µM*
CCOC(=O)Cn1cc(Cn2c3ccccc3c(=O)n2C(C)C)nn1	10	17%	-9%	16%	-8%
CN1C2C=CC(=O)C1C1C(=O)N(c3ccccc3)C(=O)C12 (centres undefined)	-118*	?	18µM*	?	18µM*
CC(C)C(C)N(Cc1cccc(C(=O)O)c1)C(=O)c1ccc2ccccc2n1 (centres undefined)	6	0%	-1%	-1%	1%
CC1(c2nnc(-c3ccncc3)o2)CC(c2ccccc2)=NO1 (centres undefined)	0	-1%	-25%	6%	-19%
COc1ccc(-n2c(=O)c3c4c(sc3n(CC(=O)Nc3cc(C)[nH]n3)c2=O)CCC4)c(OC)c1	-24	1%	-24%	-2%	?
Cc1c(Cl)ccc2sc(N3CCN(C(=O)c4ccco4)CC3)nc12	/	/	15µM*	/	12µM*
Cc1c(/C=C/c2ccnc3ccccc23)ccc(N(C)C)c1C	/	/	?	/	11µM*
COc1ccc(-c2oc3c(c2C(=O)OCCO)C(OCCO)CCC3)cc1 (centres undefined)	17	10%	?	-8%	?
O=C1CCN(CCc2ccccc2)CCN1CCSc1ccc(Br)cc1	-16	2%	?	8%	?
O=C(CN(CC1CCCO1)C(=O)CNS(=O)(=O)c1ccc(Cl)cc1)NC1CCCC1 (centres undefined)	-1	3%	-18%	1%	-9%
COc1ccc(-c2c(=O)n(OC)c3ccccc3[n+]2[O-])cc1OC	-16	-2%	12µM*	-3%	15µM*
CCN(CC)CCNC(=O)CCc1nnc2ccc(N3CCC(C)CC3)nn12	-4	5%	2%	-5%	4%
COc1ccc(/C=N/NC(=S)Nc2ccccc2)cc1COc1ccc(F)cc1	4	1%	1%	8%	-104%
Cc1ccc(NC(=O)Cn2cc(C(F)(F)F)cc(Cl)c2=O)cc1S(=O)(=O)N1CCCCC1	0	-17%	?	-13%	?
CC(=O)c1cccc(CN2CCCC(C(=O)c3ccc4c(c3)OCO4)C2)c1 (centres undefined)	-18	-25%	2%	2%	?
Cc1cc(NC(=O)Cn2c(=O)nc(-c3ccccc3F)c3cc(Cl)ccc32)ccc1Br	/	/	-22%	/	?
SMILES	IL1B secr inh	HT1080 IDH1KD tx	DT40 TDP1 CPT	HT1080NT lethal	TDP1 cell noCPT
Cc1c(Cn2ccnc2)c2ccccc2n1CCC(=O)O	/	/	-3%	/	-9%
CCn1c(=O)cc(SCC(=O)N2CCN(C(=O)c3ccco3)CC2)c2ccccc21	-52*	?	-23%	-3%	?
CCOC(=O)C1=CC[C@H]2c3c(c4ccccc4n3C)C[C@H]1N2C	2	-8%	29µM*	0%	?
Cc1ccc(-c2csc3ncnc(Sc4nnnn4C4CC4)c23)cc1	/	/	10µM*	/	11µM*
COCc1c(C(=O)N2CCN(C(C)C)CC2)cnn1-c1nccc(-c2cc(C)sc2C)n1	/	/	3%	/	-11%
C/C(=N\NC(=O)CCc1ccccc1)C1C(=O)c2ccccc2C1=O	40	?	1.6µM*	?	2.6µM*
CCCc1nn2c(=O)cc(CSCC(=O)Nc3nnc(CC)s3)nc2s1	23	-2%	-7%	3%	8%
Cc1c2cnn(CC(=O)N3CCN(c4ccc(F)cc4)CC3)c(=O)c2c(C)n1Cc1ccc(F)cc1	/	/	23µM*	/	7.3µM*
CCC(CC)c1nn2c(=O)cc(COc3ccc(NC(=O)c4ccccc4C)cc3)nc2s1	/	/	?	/	2.3µM*
CNc1ccccc1C(=O)OCC(=O)N1CCN(c2ccc(OC)cc2)CC1	12	4%	?	-7%	-24%
COc1ccc(Cl)cc1NC(=O)Cn1c(=O)n2nc(-c3ccccc3)nc2c2ccccc21	/	/	-5%	/	-24%
c1ccc(-c2oc3ncnc(NCCN4CCOCC4)c3c2-c2ccccc2)cc1	-82*	-17%	?	?	?
O=C(CCNC(=O)C1CCN(S(=O)(=O)c2ccccc2)CC1)NCCc1cccc(F)c1	0	0%	?	1%	26µM*
C(=N\N1CCN(C2c3ccccc3-c3ccccc32)CC1)/c1ccccn1	-14	-1%	21µM*	-1%	16µM*
CCOC(=O)c1c(NC(=O)CN2CCCCC2)sc2c1CCC(C=O)=C2Cl	-21	-22%	4µM*	-4%	3.5µM*
O=C(Nc1ccc(CN2CCOCC2)cc1)c1cc(Br)ccc1Cl	-51*	-2%	-28%	4%	?
COc1cccc(N2C(=O)C(CC(=O)Nc3ccccc3)N(C3CCCCC3)C2=O)c1 (centres undefined)	-4	0%	-8%	5%	-25%
COCCNc1ncnc2c1ncn2[C@H]1CN(CCc2ccccc2)C[C@@H](CO)O1	27	14%	-4%	?	-10%
CCCS(=O)(=O)NC(=O)C1(C)CCCN(C(=O)c2c(OC)cccc2OC)C1 (centres undefined)	-9	24%	11%	0%	1%
C=C(C(=O)c1ccccc1)C(C)CC(=O)c1ccccc1 (centres undefined)	-106*	21µM*	23µM*	-25%	15µM*
CCC1Nc2ncnc(N3CCN(c4ccccn4)CC3)c2N(Cc2ccc(Cl)cc2)C1=O (centres undefined)	-59*	-19%	?	-21%	?
